Drawing on PubChem BioAssay (NCI), this text covers growth for eight compounds.

Some test systems named below: HCT-15 colon; HT29 colon; SNB-75 CNS; SNB-19 CNS; U251 CNS; PC-3 prostate; SK-MEL-5 melanoma; UACC-62 melanoma; LOX IMVI melanoma; SK-MEL-28 melanoma; SK-MEL-2 melanoma; EKVX NSCLC; SN12C renal; UO-31 renal; TK-10 renal; ACHN renal; CAKI-1 renal; A498 renal; CCRF-CEM leukemia; MOLT-4 leukemia.
Holding throughout (assay): NCI-60 one-dose screen, 48 h (100 = growth as untreated, 0 = no growth, -100 = all killed)
Common to all, as to conditions: 10 µM unless noted

Compounds without any hit were thinned out: in the full panel of roughly 83,000, 20% have a hit.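 How to read the values: 0–100, growth inhibition (40 = 60% inhibited); 0, no net growth; -100 to 0, cell death (-40 = 40% of starting cells died; -100 = all dead).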 A number with no mark means an inactive call. The source made the active and inactive calls. Rule for the calls: active = growth percent below 10; inactive = the rest.

As to `Cc1c(C2=NNC(c3ccc4c(c3)OCO4)C2)[n+]([O-])c2ccccc2[n+]1[O-]` (stereo not given), the growth in the test on HCT-15 colon is 103%; in the test on HT29 colon it was 110%; in the test on SNB-75 CNS, 88.9%; with SNB-19 CNS, 103%; in the test with U251 CNS it was 110%; in the test with PC-3 prostate it was 96%. Further, the growth in the test with SK-MEL-5 melanoma was 97.9%; in the test on UACC-62 melanoma it was 118%; in the test on LOX IMVI melanoma, 96.1%; in the test on SK-MEL-28 melanoma, 113%; in the test with SK-MEL-2 melanoma, 81.4%; in the test on EKVX NSCLC, 91.5%. The growth in the test on SN12C renal was 108%; in the test on UO-31 renal it was 84.6%; in the test with TK-10 renal, 183%; in the test with ACHN renal, 108%; in the test with CAKI-1 renal, 107%; with A498 renal, 94.7%. In addition, the growth is 97.7% with CCRF-CEM leukemia and 105% in the test on MOLT-4 leukemia.
On to `Cc1cc2c(C(C)C)c(O)c(O)c(C=NCCCCCCC(=O)O)c2c(O)c1-c1c(C)cc2c(C(C)C)c(O)c(O)c(C=NCCCCCCC(=O)O)c2c1O`, for which the growth in the test with HCT-15 colon was 16.1%; in the test with HT29 colon it was 19%; with SNB-75 CNS, 50.1%; in the test with SNB-19 CNS it was 21.8%; in the test on U251 CNS, 14.3%; in the test with PC-3 prostate, 18.4%. For the same compound, the growth was 30.2% with SK-MEL-5 melanoma; 28.7% with UACC-62 melanoma; 4.47% (active) with LOX IMVI melanoma; 40.2% in the test on SK-MEL-28 melanoma; 28.5% with SK-MEL-2 melanoma; 27.7% in the test with EKVX NSCLC. Also, the growth in the test on SN12C renal is 35.7%; with UO-31 renal it was 28.8%; with TK-10 renal, 17.3%; in the test with ACHN renal it was 42.1%; with CAKI-1 renal it was 63.3%; with A498 renal, 36.6%. Also, the growth was 18.1% with CCRF-CEM leukemia and 18.5% in the test with MOLT-4 leukemia.
As for `C=CCc1cc(Cl)cc2c(OC(C)=O)c(C(C)=O)c(-c3ccccc3)nc12`, the growth with HCT-15 colon is 108%; in the test on HT29 colon, 112%; in the test on SNB-75 CNS, 85.6%; in the test on SNB-19 CNS it was 112%; with U251 CNS, 105%; in the test on PC-3 prostate it was 96%. Also, the growth in the test with SK-MEL-5 melanoma was 105%; with UACC-62 melanoma, 101%; in the test with LOX IMVI melanoma, 97.3%; in the test with SK-MEL-28 melanoma, 116%; with SK-MEL-2 melanoma it was 112%; with EKVX NSCLC, 75.5%. Further, the growth in the test with SN12C renal was 99.5%; in the test with UO-31 renal it was 78.2%; with TK-10 renal it was 114%; with ACHN renal it was 102%; with CAKI-1 renal, 87.5%; with A498 renal, 110%. In addition, the figures for the growth in the test on CCRF-CEM leukemia and in the test with MOLT-4 leukemia were 104% and 101%, respectively.
For the compound `Cn1c(=O)c2c(nc3n2CCN(CCc2ccc(OCCN4CCOCC4)cc2)C3)n(C)c1=O`, the growth with HCT-15 colon is 105%; with HT29 colon it was 107%; in the test with SNB-75 CNS, 101%; in the test on SNB-19 CNS, 108%; in the test on U251 CNS, 105%; in the test with PC-3 prostate, 94.1%. The growth is 94.2% in the test with SK-MEL-5 melanoma; 98.8% with UACC-62 melanoma; 97% with LOX IMVI melanoma; 111% in the test with SK-MEL-28 melanoma; 101% with SK-MEL-2 melanoma; 102% in the test with EKVX NSCLC. Also, the growth is 104% in the test on SN12C renal; 93.8% in the test on UO-31 renal; 104% in the test on TK-10 renal; 106% with ACHN renal; 97.5% in the test with CAKI-1 renal; 81.3% in the test with A498 renal. The growth was 105% in the test on CCRF-CEM leukemia and 98% in the test with MOLT-4 leukemia.
Take `COc1ccc(/C=C/C(=O)/C=C/c2cc3ccc(Cl)cc3[nH]c2=O)cc1`: the growth was 87.4% with HCT-15 colon; 80.6% with HT29 colon; 76.2% with SNB-75 CNS; 80.9% in the test on SNB-19 CNS; 53.3% in the test with U251 CNS; 76.1% in the test with PC-3 prostate. Further, the growth with SK-MEL-5 melanoma is 98.6%; in the test with UACC-62 melanoma it was 72.1%; in the test with LOX IMVI melanoma it was 48.5%; in the test on SK-MEL-28 melanoma, 103%; with SK-MEL-2 melanoma, 94%; in the test on EKVX NSCLC, 84.7%. The growth in the test with SN12C renal was 85.7%; with UO-31 renal, 75.7%; with TK-10 renal, 124%; in the test on ACHN renal, 88.6%; in the test with CAKI-1 renal, 93.2%; with A498 renal, 92.7%. In addition, the results for the growth with CCRF-CEM leukemia and in the test with MOLT-4 leukemia were 56.8% and 65.3%, respectively.
Consider `C=C1C(=O)O[C@H]2[C@H]1CC/C(COC(=O)NCc1ccc(OC)cc1)=C\CC[C@@]1(C)O[C@@H]21`, for which the growth was 12.9% in the test with HCT-15 colon; -4.4% (active) in the test on HT29 colon; 96.4% with SNB-75 CNS; 61.7% with SNB-19 CNS; 67.4% in the test with U251 CNS; 52.9% in the test with PC-3 prostate. In addition, the growth was 87% in the test with SK-MEL-5 melanoma; 27.5% in the test with UACC-62 melanoma; 13.9% in the test with LOX IMVI melanoma; 51.2% in the test with SK-MEL-28 melanoma; 53.4% in the test with SK-MEL-2 melanoma; 75.9% in the test with EKVX NSCLC. Moreover, the growth is 32.8% in the test on SN12C renal; 18.4% in the test on UO-31 renal; 31.2% in the test on TK-10 renal; 4.28% (active) with ACHN renal; 15% with CAKI-1 renal; 89.4% with A498 renal. For the same compound, the growth was 3.72% (active) in the test with CCRF-CEM leukemia and 24.2% in the test with MOLT-4 leukemia.
On to `CC(=O)Oc1cccc(OC(C)=O)c1OC(C)=O`, for which the growth with HCT-15 colon is 101%; with HT29 colon it was 110%; in the test with SNB-75 CNS, 88.4%; with SNB-19 CNS, 105%; in the test with U251 CNS it was 95.6%; in the test on PC-3 prostate, 89.6%. The growth was 93.8% in the test on SK-MEL-5 melanoma; 96.8% in the test with UACC-62 melanoma; 95.2% in the test with LOX IMVI melanoma; 104% with SK-MEL-28 melanoma; 103% in the test with SK-MEL-2 melanoma; 95.4% in the test on EKVX NSCLC. Also, the growth with SN12C renal was 99.4%; in the test on UO-31 renal, 76.6%; in the test on TK-10 renal, 107%; with ACHN renal, 102%; in the test on CAKI-1 renal it was 84%; in the test on A498 renal, 87.3%. In addition, the growth with CCRF-CEM leukemia is 100%; in the test with MOLT-4 leukemia, 82.4%.
As to `O=S(=O)(NCCNc1cc(-c2cn(-c3ccccc3)nc2-c2ccccc2)ccn1)c1ccc(F)cc1`, the growth was 74.2% in the test on HCT-15 colon; 88.3% in the test with HT29 colon; 77.4% in the test with SNB-75 CNS; 92.5% with SNB-19 CNS; 72.7% in the test on U251 CNS; 47.6% in the test on PC-3 prostate. Moreover, the growth in the test on SK-MEL-5 melanoma was 68.9%; in the test with UACC-62 melanoma, 89.4%; with LOX IMVI melanoma, 78.5%; with SK-MEL-28 melanoma it was 104%; in the test on SK-MEL-2 melanoma, 108%; in the test on EKVX NSCLC it was 71.3%. The growth is 92.8% in the test with SN12C renal; 60.7% in the test on UO-31 renal; 114% in the test on TK-10 renal; 93% in the test on ACHN renal; 66.1% in the test with CAKI-1 renal; 83.8% in the test on A498 renal. Besides, the results for the growth with CCRF-CEM leukemia and with MOLT-4 leukemia were 83.4% and 70.1%, respectively.
